In PubChem BioAssay (Tox21):
Results filed as inconclusive are left out. Active and inactive are the calls of the source. Calls follow the shape of the dose curve; as a rule, active = well fitted cell-killing curve with a large enough effect in the repeat runs; inconclusive = weak or mixed curves, or effect the other way; inactive = flat fitted curve, though single readings scatter.
% is scaled to controls: 0 for no effect and ±100 for the full control effect.

Assay: qHTS RealTime-Glo MT Cell Viability Assay in HEK293 cells - 24 hour (AID 1224886); also: top concentration of the series differs between compounds; nearly all actives have a fitted effect of over 50% in size
Settings: RealTime-Glo luminescence; series mostly up to 76.8 µM; activity change, negative = cytotoxicity: at the top concentration
How it was run: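 Luminescence generated by NanoLuc from substrate produced by living HEK293 cells served as the viability signal. Each value reflects the reading at its stated time point during continuous 40 h compound exposure at 37 C.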
In the case of `CCC/C=C(\C=O)CC`, the “activity change, negative = cytotoxicity” value is reported as -15% (inactive). With `O=C(Cl)c1ccccc1[N+](=O)[O-]` the “activity change, negative = cytotoxicity” value was 9.23% (inactive). In the case of `CCC(=O)CC`, the “activity change, negative = cytotoxicity” value is reported as 5.51% (inactive). For `CC(Oc1cc(Cl)ccc1Cl)C(=O)O` (stereo not given), the “activity change, negative = cytotoxicity” value was 0.831% (inactive). In the case of `Nc1nc(-c2ccccc2)c(Br)c(=O)[nH]1`, the “activity change, negative = cytotoxicity” value is reported as -0.108% [at 35.3 µM] (inactive). For `CC1=C(C(=O)O)N2C(=O)[C@@H](NC(=O)[C@H](N)C3=CCC=CC3)[C@H]2SC1`, the “activity change, negative = cytotoxicity” value was 10.3% [at 35.3 µM] (inactive). In the case of `Nc1nnnn1-c1ccccc1`, the “activity change, negative = cytotoxicity” value is reported as 9.44% [at 35.3 µM] (inactive). In the case of `CC(C)OC(=O)CCC(=O)OC(C)C`, the “activity change, negative = cytotoxicity” value is reported as 13.8% (inactive). For `COC(C)(OC)OC`, the “activity change, negative = cytotoxicity” value was 4.74% (inactive). In the case of `C[C@]12CCC(=O)C=C1CC[C@H]1[C@@H]3CC[C@](O)(C(=O)CO)[C@@]3(C)C[C@H](O)[C@@]12F`, the “activity change, negative = cytotoxicity” value is reported as -23.2% [at 35.3 µM] (inactive). With `C=C(C)[C@@H]1CC=C(C)CC1` the “activity change, negative = cytotoxicity” value was 4.42% (inactive). With `COC(=O)/C=C\C(=O)O` the “activity change, negative = cytotoxicity” value was 8.12% (inactive). With `CCCSSCCC` the “activity change, negative = cytotoxicity” value was -0.0708% (inactive). For `CCC(=O)Oc1ccc2c(c1)CC[C@@H]1[C@@H]2CC[C@@]2(C)[C@H]1C[C@@H](OC(=O)CC)[C@@H]2OC(=O)CC`, the “activity change, negative = cytotoxicity” value was -4.23% [at 35.3 µM] (inactive). In the case of `CC(=O)C(C)O` (stereo not given), the “activity change, negative = cytotoxicity” value is reported as 17.7% (inactive). For `Cc1ncc([N+](=O)[O-])n1CC(C)O` (stereo not given), the “activity change, negative = cytotoxicity” value was -0.0821% [at 35.3 µM] (inactive). In the case of `C[C@H]1[C@@H](c2ccccc2)NC(=O)N1C`, the “activity change, negative = cytotoxicity” value is reported as -7.12% (inactive). With `CC1CC(=O)CC(C)(C)C1` (stereo not given) the “activity change, negative = cytotoxicity” value was 11.8% (inactive). For `CCCCOCC(C)O` (stereo not given), the “activity change, negative = cytotoxicity” value was 8.41% (inactive). For `COc1cc(OC)nc(O[C@H](C(=O)O)C(OC)(c2ccccc2)c2ccccc2)n1`, the “activity change, negative = cytotoxicity” value was 7.88% [at 35.3 µM] (inactive). For `Cc1ccnc(N)c1`, the “activity change, negative = cytotoxicity” value was -4.93% (inactive). With `CC(C)OC(=O)OCOP(=O)(CO[C@H](C)Cn1cnc2c(N)ncnc21)OCOC(=O)OC(C)C` the “activity change, negative = cytotoxicity” value was 5.27% [at 35.3 µM] (inactive). With `Cn1c(=O)c2c(ncn2CCO)n(C)c1=O` the “activity change, negative = cytotoxicity” value was 1.49% [at 35.3 µM] (inactive). For `CN(C)CCCCl`, the “activity change, negative = cytotoxicity” value was -2.19% (inactive). For `CC(C)Cn1cnc2c1c(=O)n(C)c(=O)n2C`, the “activity change, negative = cytotoxicity” value was 6.1% [at 35.3 µM] (inactive).
